Source: PubChem BioAssay (National Center for Advancing Translational Sciences (NCATS))
Rows were chosen to be rich in hits. Some 1.6% of all compounds tested hit in one or more screens of this group.
p53ts 32C kill = cytotoxicity in p53ts cells at permissive temperature; H1299-p53A138V at 32C, ATP luminescence viability, 24 h; Potency, µM (titrated, usually from 46.1 µM), without a hit: at the highest dose activity change, negative = cytotoxicity, actives largely listed as cytotoxic; 130,000 tested, 0.93% active; AID 924;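 further: potency means the concentration at half of the fitted maximal effect; 0% = DMSO and -100% = full killing by reference compound; nearly all actives have a fitted effect of over 55% in size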
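H1299-p53 A138V cells (temperature-sensitive p53) exposed 24 h to up to 46 uM compound at 32C, where p53 is wild-type in conformation. Viability read as ATP luminescence and normalised to DMSO and 100 uM tamoxifen. AC50 fitted with the Hill equation.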
GFP derepression = epigenetic GFP locus derepression in mouse cells; mouse C127i GFP locus derepression, cytometry, 30 h; Potency, µM (highest dose often 46.1 µM), without a hit: at the highest dose GFP derepression (activation); 68,000 tested, 0.09% active; AID 597; further: % of control where 0% means no effect
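Derepression screen: silenced CMV-GFP reporter in murine C127i cells, 30 h compound incubation at 37 C, washed cells imaged by laser-scanning cytometer to enumerate GFP-expressing objects of 20 to 120 um.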
p53ts 39C tox = p53ts cell cytotoxicity, nonpermissive temperature; H1299-p53A138V viability at 39C, ATP luminescence, 24 h; Potency, µM (highest dose often 46.1 µM), for the others: at the top dose activity change, negative = cell killing, hits mostly cytotoxic; 130,000 tested, 1.5% active; further: potency means the concentration at half of the fitted maximal effect; on the % scale 0 is the no-effect control and ±100 the full control effect; nearly all actives have a fitted effect of over 55% in size
Ub-GFP proteasome = ubiquitin-GFP accumulation via proteasome inhibition | Potency, µM (top dose mostly 45.9 µM), without a hit: at the top dose activation (GFP accumulation), most hits filed as activators | Ubiquitin-GFP reporter cells, proteasome inhibition, GFP fluorescence; response scale: untreated = 0%, 10 µM MG-132 = 100% | 67,000 tested, under 10 active; active means well fitted activation curve with a large enough effect, not every such curve was filed as active; inconclusive means small, poorly fitted or top-dose-only effect, or another doubt; inactive means no such curve, though single readings can be large or run the other way; further: potency means the concentration at half of the fitted maximal effect
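Reporter cells (U2OS, ubiquitin-G76V-GFP fusion) are plated overnight, then treated 4 hr at 37 °C with compound titrations from 46 uM down to 2.9 nM. Activity is scaled against untreated cells and 10 uM MG-132.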
HBB splicing = hemoglobin beta splicing modulation. HBB splicing reporter cell assay, activation; EGFP reporter with mutant IVS2-654 intron; response scale: normalised to 500 nM splice-correcting PNA. Potency, µM (top dose mostly 46.1 µM), inactives show at the top dose activation, usual class: activators. 65,000 tested, 0.06% active. AID 925; further: potency means the concentration at half of the fitted maximal effect; 0% is about no effect
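HeLa cells stably expressing EGFP interrupted by mutant beta-globin intron 2 (IVS2-654), 500/well in 2% FCS. Treated with compound for 2 days at 37C. Splicing correction scored as total well GFP intensity (488 nm excitation, 500-520 nm emission); 500 nM antisense PNA served as control.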
Imprint erasure = induces erasure of genomic imprints in mouse ES cells | mouse ES Peg3-LacZ reporter, beta-gal luminescence, 40 h | Potency, µM (highest dose often 60.7 µM), for inactives: at the top dose activity change, positive = activation, hits mostly activators | 110,000 tested, 0.02% active; further: potency means the concentration at half of the fitted maximal effect
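Each well holds 300 Peg3LacZ-Neo (maternal) female ES cells incubated 40 h at 37C, 5% CO2. LacZ is measured by BetaGlo luminescence, with AC50 and maximum efficacy derived from dose-response curves.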
The depositor's hits bear a star; u = inconclusive; x = no result given; ! = not active in a repeat; [ ] = dose if it differs, or a comment. Unless noted, the call rests on the fitted dose curve; in most records, active means well fitted curve in the direction sought with a large enough effect; inconclusive means small, poorly fitted or top-dose-only effect, or another doubt; inactive means no such curve, though single readings can be large; an effect the other way counts as inactive or inconclusive.

SMILES	p53ts 32C kill	GFP derepression	p53ts 39C tox	Ub-GFP proteasome	HBB splicing	Imprint erasure
CCN1c2ccccc2NC2C1C(C(C)=O)C(=O)N2c1ccc(Cl)cc1 (stereo unspecified)	u	-2%	20µM*	4%	u	3%
COC(=O)c1ccc(CSc2nc(N)cc(N)n2)cc1	13µM*	-3%	u	-4%	0%	-20%
COc1ccccc1N1CCN(C(=O)CCn2cnc3onc(-c4ccc(F)cc4)c3c2=O)CC1	0%	x	-8%	x	x	4%[10.9 µM]
O=S(=O)(c1ccc(Oc2ccc(S(=O)(=O)N3CCOCC3)cc2)cc1)N1CCOCC1	-8%	0%	-1%	-20%[9.17 µM]	-3%[0.0738 µM]	-10%
NS(=O)(=O)c1ccc(N=Nc2nc3[nH]c(=O)[nH]c(=O)c3[nH]2)cc1	1%[9.22 µM]	-1%[9.22 µM]	1%[9.22 µM]	-5%[9.17 µM]	0%[9.22 µM]	3%[10.9 µM]
CCCCOC(=O)c1ccc(NC(=O)c2sc3nc(C)cc(C)c3c2N)cc1	16µM*	x	u	x	x	-12%[10.9 µM]
Cc1ccc(-n2ncc3c(NC4CCCC4)ncnc32)cc1	13µM*	x	u	x	x	-21%[10.9 µM]
Cc1cc(NC(c2cccnc2)c2c(C)[nH]c3ccccc23)no1 (stereo unspecified)	7%	-1%	17%	-2%	0%[57.5 µM]	-9%
Cc1c(NS(C)(=O)=O)cccc1-c1nc2ccccc2s1	u	x	u	x	x	-34%[10.9 µM]
COCn1c(-c2ccc(OC)cc2)nc2ccccc21	7.9µM*	x	11µM*	x	x	x
O=c1c2cc3c(cc2nc2sc(Nc4ccccc4)nn12)OCO3	13µM*	x	16µM*	x	x	-4%[10.9 µM]
O=C1c2c(O)ccc([N+](=O)[O-])c2C(=O)c2c([N+](=O)[O-])ccc(O)c21	0%[1.84 µM]	x	16µM*	x	-1%	-37%
Cc1ccc(S(=O)(=O)Nc2cc3c(C(=O)OCc4ccccc4)c(C)oc3c3ccccc23)cc1	1%	x	-21%	x	x	-12%[10.9 µM]
CCN(CC)c1nc(-c2ccc(C(C)(C)C)cc2)nc2ccccc12	13µM*	x	13µM*	x	x	-11%[10.9 µM]
Cc1ccc2[nH]c(CSc3nnc(NC(=O)COc4ccccc4F)s3)cc(=O)c2c1	-1%	x	10%	x	x	6%[10.9 µM]
O=C(Nc1nc(=O)c2ccccc2s1)c1ccccc1	x	-2%[20.6 µM]	x	x	x	x
COC(=O)c1ccc(-n2c(C)cc(/C=N/n3cnnc3)c2C)cc1	1%	-2%	-2%	1%	0%[9.22 µM]	9%
COc1ccccc1Nc1nn2c(=O)c3ccc(C(=O)NCCC4=CCCCC4)cc3nc2s1	5µM*	x	3.2µM*	x	x	-37%[10.9 µM]
CN(C)CCCN1c2ccccc2CCc2ccc(Cl)cc21	-12%	0%[20.6 µM]	20µM*!	0%	0%[20.6 µM]	-11%
Cc1ccc(S(=O)(=O)c2c(C)nn(C(C)(C)C)c2OC(=O)c2cccs2)cc1	u	2%	16µM*	-3%	0%	-30%
Cc1cccc(N2CCN(C(=O)C3CCN(S(=O)(=O)c4cn(C)cn4)CC3)CC2)c1C	2%	x	22%	x	x	-11%[10.9 µM]
Cc1ccc(-n2c(=O)c3ccc(C(=O)NCc4ccco4)cc3n(Cc3ccc(Cl)cc3)c2=O)cc1	-27%	x	13µM*	x	x	-11%[10.9 µM]
C=C1C(=O)C=C2CN(C(=O)c3ccccc3)[C@@](Cc3ccc(F)cc3)(C(=O)OC)[C@@H]12	3.2µM*	x	3.2µM*	x	-1%	-34%
CC(=O)Nc1nonc1-c1nnc(SCC(=O)Nc2ccc(F)cc2F)n1-c1ccccc1	-11%	x	40%	x	x	-11%[10.9 µM]
Cc1cccc(C(=O)Nc2sc3c(c2C(=O)Nc2ccccc2)CCC3)c1	6%	x	-3%	x	x	-3%[10.9 µM]
SMILES	p53ts 32C kill	GFP derepression	p53ts 39C tox	Ub-GFP proteasome	HBB splicing	Imprint erasure
COc1ccccc1OCC(=O)NCC1(N(C)C)CCCCC1	-13%	x	20%	x	x	-12%[10.9 µM]
COc1ccc(-c2nc(-c3ccccc3)c(-c3ccc(F)cc3)[nH]2)c(OC)c1C	8%	x	5%	x	x	-19%[10.9 µM]
Cc1ccc(OCc2nc(-c3ccccn3)no2)c(Br)c1	10µM*	1%	u	12%	-3%	-69%
O=C1c2ccccc2C(=O)C1c1ccnc2ccccc12	u	x	5.6µM*	x	x	x
CCN(CC)c1ccc2cc(-c3nnc(-c4cccc(Cl)c4)o3)c(=O)oc2c1	-3%	x	4%	x	x	-24%[10.9 µM]
CN(c1ccccc1C(=O)Nc1ccc2c(c1)OCO2)S(C)(=O)=O	3%	2%	9%	3%	0%	10%
COc1ccc(CNc2nc(-c3ccc(N(C)C)cc3)nc3ccccc23)c(OC)c1	13µM*	-3%[9.22 µM]	16µM*	0%	-1%	-33%
CCOC(=O)c1ccc(NC(=O)c2nc(SC(C)C)ncc2Cl)cc1	-5%	x	-1%	x	x	-8%[10.9 µM]
CC(C)(C)CC(C)(C)c1ccc(O)c(C[N+](C)(C)[O-])c1	-5%[9.22 µM]	-1%[9.22 µM]	-5%[9.22 µM]	-5%[9.17 µM]	0%[9.22 µM]	-18%[10.9 µM]
Fc1ccc(-c2cn3cc(Cc4ccccc4)sc3n2)cc1	2.2µM*	x	5µM*	x	x	-24%[10.9 µM]
Cc1ccc(NC(=O)COc2ccc(-c3nn(C)c(=O)c4ccccc34)cc2)c(C)c1	-1%	x	-8%	x	x	-16%[10.9 µM]
Cc1ncsc1C(=O)Nc1nc2c(s1)CC(C)CC2 (stereo unspecified)	u	0%	16µM*	4%	x	-88%
CCOc1ccc(N2C(=O)CC(Sc3nc(C)cc(C)n3)C2=O)cc1 (stereo unspecified)	8%	-4%	-7%	14%[9.17 µM]	-3%[0.0738 µM]	-7%
CC1CCN(S(=O)(=O)c2ccc3c(ccc(=O)n3CC(=O)NCc3ccccc3Cl)c2)CC1	1%	x	-7%	x	x	-12%[10.9 µM]
CCc1ccccc1NC(=O)CSc1ncc2c(n1)-c1ccccc1N(C)S2(=O)=O	-5%	x	-20%	x	x	-12%[10.9 µM]
COc1ccc(NC(=O)c2c(NCc3ccc(C)o3)sc3c2CCC(C)C3)c(OC)c1 (stereo unspecified)	u	x	20µM*	x	x	-24%[10.9 µM]
CCOc1ccc(C(=O)Nc2cccc(C)n2)cc1	5µM*	1%	u	10%	x	x
COc1ccc(N2CCN(Cc3nc4c(c(=O)[nH]c(=O)n4C)n3Cc3ccccc3F)CC2)cc1	-4%	x	33%	x	x	u
CC1=C(/C=C/C(C)=C/C=C/C(C)=C/C(=O)O)C(C)(C)CCC1	8%	10µM*	16%	x	x	u
COC(=O)Nc1nnc(-c2ccccc2Cl)s1	10µM*	3%	13µM*	-1%	1%[0.369 µM]	u
Cc1ccc(NC(=O)c2nc(S(=O)(=O)Cc3ccc(F)cc3)ncc2Cl)cc1C	16µM*	x	2.5µM*	x	x	-40%[10.9 µM]
CCOC(=O)c1c(C)[nH]c(CCC(=O)NC(C)c2ccccc2)c1C (stereo unspecified)	6%	x	-7%	x	x	5%[10.9 µM]
CC(C)CN(CC(C)C)c1nc(-c2ccc(Cl)cc2)nc2ccccc12	5%	x	-7%	x	x	6%[10.9 µM]
CCCCCOC(=O)c1[nH]c2c(c1C)C(=O)C(C(=O)OC)C(C)C2 (stereo unspecified)	-11%	0%	-9%	-18%	0%	2%
COC(=O)c1ccc2c(=O)n(CCCCCC(=O)N3CCN(c4cc(Cl)ccc4C)CC3)c(=O)[nH]c2c1	6.3µM*	x	4µM*	x	x	-11%[10.9 µM]
COC(=O)CCN(C(=O)c1c(C)oc2ncnc(N3CCOCC3)c12)c1ccccc1	12%	x	-1%	x	x	-9%[10.9 µM]
